We go through 32 sequences from article PMC12820563, “FoxP3 forms a head-to-head dimer in vivo and stabilizes its multimerization on adjacent microsatellites”.

Over roughly 16,000 sequences, “rpm ratio (pull-down/input)” has its median near 0.94; the highest 2% begin near 1.7. The full list was thinned out, with the highest values kept by preference.

The target of the assay is T1, MBP-FoxP1dN (Mus musculus, UniProt P58462 326-579).
T1 sequence: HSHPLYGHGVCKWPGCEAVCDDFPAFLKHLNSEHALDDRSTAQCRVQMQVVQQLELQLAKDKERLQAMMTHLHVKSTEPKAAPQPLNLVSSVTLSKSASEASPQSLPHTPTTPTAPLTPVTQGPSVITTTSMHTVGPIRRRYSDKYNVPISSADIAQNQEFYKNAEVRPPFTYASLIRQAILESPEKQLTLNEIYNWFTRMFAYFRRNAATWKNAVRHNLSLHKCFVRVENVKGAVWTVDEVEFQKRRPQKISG
Briefly: PD-seq (MBP pull-down with sequencing); 20 mM Tris-HCl pH 7.5, 100 mM NaCl, 1.5 mM MgCl2, 0.4 uM protein, 0.1 uM dsDNA library, 30 min, room temperature, amylose pull-down; high values mean tight binding. To be noted: protein: recombinant; tags: His6-MBP; chain copies: 2; dsDNA, one strand shown. In a few lines: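 A degenerate double-stranded DNA library, filled in with Klenow, was added at 0.1 µM to 0.4 µM His6-MBP-tagged mouse FoxP3 or FoxP1 fragment lacking the N-terminus, expressed in E. coli. Incubation lasted 30 min at room temperature in Tris pH 7.5 buffer with NaCl and MgCl2, after which complexes were collected on amylose resin, washed three times, digested with proteinase K to free the DNA, barcoded by PCR and sequenced by Illumina. Binding is the pooled-replicate reads-per-million enrichment of pull-down over input.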
With “GATGATTGTTCTCCCAGCTGATGAATTAAAAATATCGAGTAAACAAATTTTCCTAATCTTTCTGTTCAAGCGCCATCTAC”, the binding signal was 1.35 RPM ratio (pull-down/input).

Take “GATGATTGTTCTCCCAGCTGATGAATTTACCCCGTCGAGTAAACAAATTTTCCTAATCTTTCTGTTCAAGCGCCATCTAC”: the binding signal was 1.07 RPM ratio (pull-down/input).

With “GATGATTGTTCTCCCAGCTGATGAATTCGGTACATCGAGTAAACAAATTTTCCTAATCTTTCTGTTCAAGCGCCATCTAC”, the binding signal was 0.991 RPM ratio (pull-down/input).

Consider “GATGATTGTTCTCCCAGCTGATGAATTACAACAATCGAGTAAACAAATTTTCCTAATCTTTCTGTTCAAGCGCCATCTAC”, for which the binding signal is 2.1 RPM ratio (pull-down/input).

In the case of “GATGATTGTTCTCCCAGCTGATGAATTGCGTACGTCGAGTAAACAAATTTTCCTAATCTTTCTGTTCAAGCGCCATCTAC”, the binding signal was 1.1 RPM ratio (pull-down/input).

With “GATGATTGTTCTCCCAGCTGATGAATTGTGCCTATCGAGTAAACAAATTTTCCTAATCTTTCTGTTCAAGCGCCATCTAC”, the binding signal is 1.09 RPM ratio (pull-down/input).

As for “GATGATTGTTCTCCCAGCTGATGAATTATCTACATCGAGTAAACAAATTTTCCTAATCTTTCTGTTCAAGCGCCATCTAC”, the binding signal is 1.12 RPM ratio (pull-down/input).

Regarding “GATGATTGTTCTCCCAGCTGATGAATTGTATTTTTCGAGTAAACAAATTTTCCTAATCTTTCTGTTCAAGCGCCATCTAC”, the binding signal was 1.8 RPM ratio (pull-down/input).

In the case of “GATGATTGTTCTCCCAGCTGATGAATTGCTGAGATCGAGTAAACAAATTTTCCTAATCTTTCTGTTCAAGCGCCATCTAC”, the binding signal was 0.969 RPM ratio (pull-down/input).

With “GATGATTGTTCTCCCAGCTGATGAATTCTGTTGTTCGAGTAAACAAATTTTCCTAATCTTTCTGTTCAAGCGCCATCTAC”, the binding signal was 2.6 RPM ratio (pull-down/input).

Regarding “GATGATTGTTCTCCCAGCTGATGAATTTTTGTTCTCGAGTAAACAAATTTTCCTAATCTTTCTGTTCAAGCGCCATCTAC”, the binding signal was 0.963 RPM ratio (pull-down/input).

Take “GATGATTGTTCTCCCAGCTGATGAATTGTTTTATTCGAGTAAACAAATTTTCCTAATCTTTCTGTTCAAGCGCCATCTAC”: the binding signal is 1.6 RPM ratio (pull-down/input).

On to “GATGATTGTTCTCCCAGCTGATGAATTTTCACATTCGAGTAAACAAATTTTCCTAATCTTTCTGTTCAAGCGCCATCTAC”, for which the binding signal is 0.987 RPM ratio (pull-down/input).

Regarding “GATGATTGTTCTCCCAGCTGATGAATTAGATTTCTCGAGTAAACAAATTTTCCTAATCTTTCTGTTCAAGCGCCATCTAC”, the binding signal was 0.85 RPM ratio (pull-down/input).

“GATGATTGTTCTCCCAGCTGATGAATTTATTTACTCGAGTAAACAAATTTTCCTAATCTTTCTGTTCAAGCGCCATCTAC”: the binding signal was 2.5 RPM ratio (pull-down/input).

On to “GATGATTGTTCTCCCAGCTGATGAATTATTGAAATCGAGTAAACAAATTTTCCTAATCTTTCTGTTCAAGCGCCATCTAC”, for which the binding signal was 1.23 RPM ratio (pull-down/input).

As for “GATGATTGTTCTCCCAGCTGATGAATTAGTATTTTCGAGTAAACAAATTTTCCTAATCTTTCTGTTCAAGCGCCATCTAC”, the binding signal was 2.28 RPM ratio (pull-down/input).

With “GATGATTGTTCTCCCAGCTGATGAATTTTGCATTTCGAGTAAACAAATTTTCCTAATCTTTCTGTTCAAGCGCCATCTAC”, the binding signal was 1.29 RPM ratio (pull-down/input).

In the case of “GATGATTGTTCTCCCAGCTGATGAATTAAGGGTTTCGAGTAAACAAATTTTCCTAATCTTTCTGTTCAAGCGCCATCTAC”, the binding signal is 0.875 RPM ratio (pull-down/input).

Consider “GATGATTGTTCTCCCAGCTGATGAATTGAAAGCCTCGAGTAAACAAATTTTCCTAATCTTTCTGTTCAAGCGCCATCTAC”, for which the binding signal was 0.795 RPM ratio (pull-down/input).

Regarding “GATGATTGTTCTCCCAGCTGATGAATTTGGTTATTCGAGTAAACAAATTTTCCTAATCTTTCTGTTCAAGCGCCATCTAC”, the binding signal was 1.15 RPM ratio (pull-down/input).

As to “GATGATTGTTCTCCCAGCTGATGAATTATTAGATTCGAGTAAACAAATTTTCCTAATCTTTCTGTTCAAGCGCCATCTAC”, the binding signal was 1.08 RPM ratio (pull-down/input).

Take “GATGATTGTTCTCCCAGCTGATGAATTACACAGTTCGAGTAAACAAATTTTCCTAATCTTTCTGTTCAAGCGCCATCTAC”: the binding signal is 1.18 RPM ratio (pull-down/input).

Regarding “GATGATTGTTCTCCCAGCTGATGAATTTGTTGTCTCGAGTAAACAAATTTTCCTAATCTTTCTGTTCAAGCGCCATCTAC”, the binding signal was 2.42 RPM ratio (pull-down/input).

“GATGATTGTTCTCCCAGCTGATGAATTTATATTGTCGAGTAAACAAATTTTCCTAATCTTTCTGTTCAAGCGCCATCTAC”: the binding signal is 2.36 RPM ratio (pull-down/input).

As for “GATGATTGTTCTCCCAGCTGATGAATTTCTGTAATCGAGTAAACAAATTTTCCTAATCTTTCTGTTCAAGCGCCATCTAC”, the binding signal was 1.49 RPM ratio (pull-down/input).

For the sequence “GATGATTGTTCTCCCAGCTGATGAATTAGACTTCTCGAGTAAACAAATTTTCCTAATCTTTCTGTTCAAGCGCCATCTAC”, the binding signal is 0.789 RPM ratio (pull-down/input).

As for “GATGATTGTTCTCCCAGCTGATGAATTGGTGTAATCGAGTAAACAAATTTTCCTAATCTTTCTGTTCAAGCGCCATCTAC”, the binding signal was 1.49 RPM ratio (pull-down/input).

Regarding “GATGATTGTTCTCCCAGCTGATGAATTGCAAATATCGAGTAAACAAATTTTCCTAATCTTTCTGTTCAAGCGCCATCTAC”, the binding signal was 1.85 RPM ratio (pull-down/input).

As for “GATGATTGTTCTCCCAGCTGATGAATTGTTGTCCTCGAGTAAACAAATTTTCCTAATCTTTCTGTTCAAGCGCCATCTAC”, the binding signal is 2.28 RPM ratio (pull-down/input).

Consider “GATGATTGTTCTCCCAGCTGATGAATTTTCTGTTTCGAGTAAACAAATTTTCCTAATCTTTCTGTTCAAGCGCCATCTAC”, for which the binding signal was 0.977 RPM ratio (pull-down/input).

On to “GATGATTGTTCTCCCAGCTGATGAATTTTTATTCTCGAGTAAACAAATTTTCCTAATCTTTCTGTTCAAGCGCCATCTAC”, for which the binding signal was 1.06 RPM ratio (pull-down/input).
